Compound activity (PubChem)
Pf Dd2 inh: blocks in vitro growth of P. falciparum Dd2. AID 1347417. Potency, µM (titrated, usually from 28.9 µM), for inactives: at the top dose activity, negative = inhibition, most hits filed as inhibitors. P. falciparum Dd2 growth, SYBR Green, 72 h. hit rate 4.3% among 120,000; active = well fitted inhibition curve with a large enough effect;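 also: plate controls were DMSO vehicle for no effect and reference drug for full effect; nearly all actives have a fitted effect of over 65% in size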
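Infected erythrocytes (Dd2, 0.3% parasitemia, 2.5% hematocrit final) are added to compound in RPMI-1640/Albumax II medium, grown 72 h at 37C in low oxygen, then lysed with saponin/Triton-X containing SYBR Green and read by fluorescence.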
Numbers without * were called inactive; i = inactive; [ ] = dose if it differs, or a comment. This is one part of a sample in which hits are shown more often than they occur. Potency is read from the fitted curve at half-maximal effect.

SMILES	Pf Dd2 inh
CCc1ccc2oc(-c3cccc(NC(=O)c4ccc(N5CCC(C)CC5)c([N+](=O)[O-])c4)c3)nc2c1	7.9µM*
O=C1NC2(CCN(Cc3ccc(F)cc3)CC2)Oc2ccccc21	10µM*
Cc1cc2nc3n(c(=O)c2n1CC(=O)NCCc1ccc(Cl)cc1)CCC3	1%
CCCCn1c(SCC(=O)NCc2ccc(C)cc2)nc2c(sc3ccccc32)c1=O	46%
COC(=O)c1scc(-c2ccc(C)cc2)c1S(=O)(=O)N1CCN(c2ccccc2)CC1	0%
CCn1c2ccccc2c2cc(CN3CCN(Cc4cc(OC)c(O)c(OC)c4)CC3)ccc21	11µM*
COc1ccc(CC(=O)NC2CCN(c3cc(-c4ccc(Cl)cc4)[nH]n3)CC2)cc1	-15%
COc1ccccc1CC(=O)Nc1ccc2nc(N3CCC(C)CC3)cc(C)c2c1	3%
O=C(Nc1nn(-c2cccc(F)c2)c2cccc(N3CCOCC3)c12)C1CCC1	8%
Cc1ccc(Cl)cc1NC(=O)c1nnn(Cc2ccccc2)c1N	1.1µM*
O=C(COc1ccccc1)N1CC(F)(F)C[C@H]1c1nc(C2CC2)no1	-5%
CC(C)N1C[C@H](O)C[C@H]1c1nnc2n1CCN(C(=O)c1n[nH]c3ccccc13)CC2	i
CCOC(=O)c1[nH]c(C)c(CCC(=O)N2CCN(c3cc(Cl)ccc3C)CC2)c1C	0.56µM*
Cc1cc(C(=O)N2CCC(c3nccn3Cc3ccncc3)CC2)c(C)o1	6%
Cn1nccc1C(=O)N1CCC(N2C(=O)C3(CCCCC3)C2c2ccccc2)CC1 (stereo not drawn)	i
CC(C)CNC(=O)CN1CCOc2c(O)cc(-c3cccc(Cl)c3)cc2C1	10µM*
Cc1ccc(CNCc2c(C(=O)O)n(Cc3ccccc3C)c3cc(C)ccc23)cc1	3.2µM*
c1ccc(CCc2noc(-c3ccc(N4CCCOCC4)nc3)n2)cc1	-25%
Cc1cnc(-c2ccncc2)n1C1CCN(C(=O)COc2ccc(F)cc2)CC1	i
CC1CCCN(CCCNC(=O)c2ccc3c(c2)N(Cc2ccc(Cl)cc2)C(=O)c2ccccc2S3(=O)=O)C1 (stereo not drawn)	i
Cn1nc2n(c1=O)CCC(NC(=O)NCc1ccco1)CC2 (stereo not drawn)	20%
CC1(C)N=C(c2ccccc2)C(=O)N1CC(=O)NC1CCCC1	78%
CC(=O)N1CCN(C(=O)c2cnc(N)nc2-c2ccccc2)CC(O)C1 (stereo not drawn)	-8%
Cc1cccc(N(C)C(=O)Cn2nc3n(c2=O)CCCC3)c1	19%
COCCN1CCNc2nc(CNc3ccon3)n(Cc3ccccc3)c2C1=O	11µM*
SMILES	Pf Dd2 inh
CS(=O)(=O)N1CCCC1C(=O)Nc1ccc(-c2cccc(F)c2)cc1 (stereo not drawn)	-1%
COc1ccccc1CC(=O)N1CCCc2ncc(C(=O)Nc3ccc(OC)c(OC)c3)cc21	-34%
CC(C)(C)NC(=O)N1CCCCCCNC(=O)[C@@H]2C[C@@H](C(=O)N3CCc4ccccc4C3)C[C@@H]21	4.5µM*
O=C(NC1CCCCC1)c1ccc2c(c1)N(C(=O)c1ccc(F)cc1)CC2	i
Cc1ccc(C(=O)N2CC3CC(C2)[C@H]2CCCC(=O)N2C3)s1 (stereo partly drawn)	1%
OCC1CN(c2ccncn2)CC12CCN(Cc1ccc(F)c(F)c1)CC2 (stereo not drawn)	-5%
COC(=O)N1CCc2nc(-c3ccc(Cl)cc3)nc(-c3ccccc3)c2C1	i
O=C1[C@H]2CN(Cc3ccc(Br)cc3)C[C@H]2C(=O)N1CCc1ccccc1	-12%
CCCS(=O)(=O)N1CCC2(CCCN(Cc3cccc(F)c3F)C2=O)C1 (stereo not drawn)	i
CC[C@H]1CN(S(=O)(=O)c2ccccc2)CC[C@H]1CC(=O)N(C)CC#N	i
COc1cccc(-c2ccccc2NC(=O)C2CCN(C/C(C)=C/c3ccccc3)CC2)c1	8.9µM*
Cc1ccc(C)c(NC(=O)Cn2nc3n(c2=O)CCCC3)c1	i
Cc1ccccc1Cn1c(SCc2ccc(C(=O)NC3CCCC3)cc2)nc2ccncc21	-10%
Cc1c(C(=O)N(Cc2cccc(Cl)c2)Cc2ccco2)oc2ccccc12	3%
O=C(Cn1cccn1)NC1CC(=O)N(Cc2ccccc2C(F)(F)F)C1 (stereo not drawn)	-19%
O=C(NCc1cccs1)C1CCc2nc(N3CCN(C(=O)C4CCC4)CC3)sc2C1 (stereo not drawn)	5µM*
CCn1cc(C(=O)NCc2ccccc2Cl)c(=O)c2cc(S(=O)(=O)N3CCc4ccccc4C3)ccc21	10µM*
COc1ccc(-c2nc(-c3ccccc3)nc3c2CN(C(=O)C2CC2)CC3)cc1	11µM*
CN(CC1CCN(CCc2cccc(F)c2)CC1)C(=O)[C@@H](N)Cc1cnc[nH]1	-1%
Cc1ccc(C(=O)N2CC[C@@H]3CN(S(C)(=O)=O)[C@@H]3C2)c(C)c1	0%
O=C(NCCc1ccccc1)N1CCC(OC2CCN(Cc3ccccc3)CC2)CC1	-8%
COCC(=O)N(C1CCOCC1)C1CCN(C(=O)c2ccc(OC)cc2)CC1	16%
CCOc1ccccc1CNCc1cccn1-c1nnc(N2CCN(c3ccccc3)CC2)s1	7.1µM*
CC(=O)N1Cc2ccccc2OC2(CCN(C(=O)CCc3c[nH]c4ccccc34)CC2)C1	-27%
O=C1CC(c2ccccc2)N(C(=O)C2CC2)CCCN(C(=O)c2cc3ccccc3[nH]2)CCN1 (stereo not drawn)	11µM*
SMILES	Pf Dd2 inh
Cc1cc(O)c(C(c2ccccc2)N2CCN(C)CC2)c(=O)n1Cc1ccco1 (stereo not drawn)	50%
CC(=O)N1CCCC(c2[nH]ccc2C(=O)NCc2ccc3c(c2)OCO3)C1 (stereo not drawn)	-26%
Cc1ccc(C2(O)CCN(c3nc(C)ccc3C(N)=O)CC2)nc1	5%
COC(=O)[C@H](NC(=O)[C@@H]1C[C@H](NC(=O)NC2CCCCC2)CN1C(=O)CSC)C(C)C	-5%
Cc1cccc(C(=O)N2CCCCCNC(=O)CC2c2ccccc2)c1 (stereo not drawn)	-6%
O=C(NC1CCCCC1)c1cc2c(s1)CCN(C(=O)c1ccc(F)cc1)C2	i
CCS(=O)(=O)c1ncc(Cl)c(C(=O)N(Cc2ccccc2)Cc2ccco2)n1	10%
O=C(COc1cccc(-c2nnc3n2CCCC3)c1)N1CCN(c2ccccc2F)CC1	5µM*
CCc1ccc(-n2c(=O)c3c4c(sc3n(CC(=O)c3ccc(Cl)cc3)c2=O)CCC4)cc1	-19%
O=C(CCc1nnn2c1CN(C(=O)NCCc1ccccc1)CC2)N1CCOCC1	0%
O=C(c1ccc(=O)[nH]c1)N1CCCC(CCc2cccc(C(F)(F)F)c2)C1 (stereo not drawn)	-14%
Cc1cc(C(=O)N2CCC3(CN[S+](=O)([O-])c4cnccc4O3)C2)no1 (stereo not drawn)	8%
Cc1cnc(C(=O)N2CCN(C(=O)N3CC4CC(C3)[C@H]3CCCC(=O)N3C4)CC2)cn1 (stereo partly drawn)	-4%
O=C1c2ccccc2-c2onc3c(Br)cc(NC4CCCCC4)c1c23	-4%
O=C(O)CCCC(=O)N1Cc2ccccc2CC2(CCCN2Cc2ccccc2)C1 (stereo not drawn)	-7%
CCOC(=O)C[C@@H]1C[C@@H](C(C)C)[C@H](CNS(=O)(=O)c2ccc(OC)cc2)C=C1C	-19%[44.1 µM]
CCOc1cccc(C(=O)Nc2ccc(NC(=O)c3ccc(Br)cc3)cc2)c1	i
Cc1ccc(-c2onc(C)c2C)cc1S(=O)(=O)N1CCN(c2ccccc2F)CC1	14%
Cn1ccnc1-c1ccc(N2CC[C@@]3(O)CCN(S(C)(=O)=O)C[C@H]3C2)nn1	-8%
CCCOC(=O)N1CCCC(C(=O)Nc2ccccc2-c2ccc(OC)cc2)C1 (stereo not drawn)	-21%
N#Cc1ccc(C(=O)N2CCCCCCNC(=O)[C@@H]3C[C@@H](c4nc(Cc5ccccc5)no4)C[C@@H]32)cc1	11µM*
O=C(Cc1ccsc1)N1CCC2(CC1)CC(N(Cc1ccccc1)C1CC1)CCO2 (stereo not drawn)	-9%
